# Test results published in PubChem BioAssay (NCATS).
# “And” between values parts separate entries of the source, which are not always exact repeats. Equal entries are not always repeated. Results filed as inconclusive are left out. The source made the active and inactive calls. Calls follow the shape of the full dose curve.
# Target: Cytochrome P450 1A2 (Homo sapiens) (UniProt P05177)
# Assay: p450-cyp1a2 (AID 410);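 as to activity change, negative = inhibition: -100% = full effect of reference inhibitor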
# Settings: recombinant CYP1A2, luciferin-ME demethylation, luminescence; series mostly up to 57 µM; activity change, negative = inhibition: at the top concentration
# Method: The P450 gene superfamily is involved in metabolism and the clearance of xenobiotics. This assay used human CYP1A2 to measure the demethylation of luciferin 6' methyl ether (Luciferin-ME; Promega-Glo) to luciferin. The luciferin is then measured by luminescence after the addition of a luciferase detection regeant. Luciferin-ME concentration in the assay was equal to its Km for CYP1A2.
# NCGC Assay Protocol Summary:
# Two uL of enzyme and substrate mix (final concentrations: 20nM CYP1A2, 100uM Luciferin-ME, 100mM KPO4) were dispensed into a white, solid bottom 1536-well microtiter plate. 23nL of compound was transferred by a pin tool. The plate was incubated at room temperature for 10 min. Two uL of an NADPH regeneration solution (Promega supplied reagent) was dispensed and the reaction was allowed to continue for 60 min at room temperature. Then the reaction was stopped by reconstituted detection reagent. After another 20 min of incubation the plate was read on the ViewLux (Perkin Elmer) at 60 sec exposure and 2x2 binning. This protocol was carried out with Promega-Glo reagents and further information can be found at http://www.promega.com/tbs/tb325/tb325.pdf. Data were normalized to the to AC100 inhibition (57 uM furafylline).
# Potency is read from the fitted curve at half-maximal effect.
# Chain of Cytochrome P450 1A2 (Homo sapiens) (P05177 whole entry, looked up): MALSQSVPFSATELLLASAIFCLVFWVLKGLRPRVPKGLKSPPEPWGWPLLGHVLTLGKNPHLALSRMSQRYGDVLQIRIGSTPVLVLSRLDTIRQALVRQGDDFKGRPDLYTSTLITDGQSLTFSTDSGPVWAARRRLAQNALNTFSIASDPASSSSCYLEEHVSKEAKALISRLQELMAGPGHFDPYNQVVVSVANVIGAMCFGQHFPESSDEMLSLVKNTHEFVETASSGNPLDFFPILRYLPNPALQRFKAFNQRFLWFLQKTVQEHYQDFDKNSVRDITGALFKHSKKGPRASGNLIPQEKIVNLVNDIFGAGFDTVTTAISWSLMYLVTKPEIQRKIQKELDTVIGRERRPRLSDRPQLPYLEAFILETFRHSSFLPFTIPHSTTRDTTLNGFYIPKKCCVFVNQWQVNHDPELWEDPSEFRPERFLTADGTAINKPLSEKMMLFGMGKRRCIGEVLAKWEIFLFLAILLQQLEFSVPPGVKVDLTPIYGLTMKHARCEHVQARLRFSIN
SMILES,"activity change, negative = inhibition",Potency
O=C(Oc1ccccc1)N1CCC2(CC1)CN(c1ccccn1)C2,-19.3% (inactive),
CN(C)c1ccc(-c2nc(NCCc3cnc[nH]3)c3ccccc3n2)cc1,,0.631 µM (active)
Cc1noc(C)c1C(=O)N1CCC2(CCCN(C(=O)Nc3ccccc3)C2)CC1,,12.6 µM (active)
O=c1c(-c2cc(F)cc(F)c2)nc2cnc(Oc3ccccc3)nc2n1C1CC1,,2.51 µM (active)
CC(=O)N1CCC2(CC1)CCN(c1cccc(-c3ccccc3)c1)CC2,,3.98 µM (active)
C[C@@]12CC[C@@H]3c4ccc(O)cc4CC[C@H]3[C@H]1CC[C@H]2O,,10 µM (active) and 5.01 µM (active)
COc1ccc(CNc2ccnc(-c3ccccc3OC)n2)c(OC)c1,,5.01 µM (active)
CN(C)C(=O)c1ccc(-c2ccc3ncnc(N4CCOCC4)c3c2)cc1,-16.8% (inactive),
CNc1nc(-c2c(C)noc2C)nc2ccccc12,,0.0501 µM (active)
O=c1c(-c2ccc(Cl)cc2)nc2cncnc2n1Cc1ccccc1Cl,,1.26 µM (active)
COCCn1c(=O)c(-c2ccc(F)cc2)nc2cnc(N(C)C)nc21,,2 µM (active)
CC[C@H](NC(C)C)[C@H](O)c1ccc(O)c(O)c1,,15.8 µM (active) and 12.6 µM (active)
CC(C)CN1CCCC2(CCN(C(=O)c3cccc(F)c3)CC2)C1,7.5% (inactive),
COc1ccc(NC(=O)N2CCCC3(CCN(S(=O)(=O)c4ccccc4)CC3)C2)cc1,-19.8% (inactive),
c1cncc(CNc2cc(-c3ccoc3)ncn2)c1,,3.16 µM (active)
CS(=O)(=O)N1CCC2(CC1)CN(c1ncccn1)C2,16.3% (inactive),
O=C(c1cccc(F)c1)N1CCC2(CCCN(c3ccc(-c4ccccc4)cc3)C2)CC1,,15.8 µM (active)
COc1ncc2nc(C)c(=O)n(CCC#N)c2n1,,15.8 µM (active)
N#Cc1cccc(-c2nc3cnc(Nc4ccccc4)nc3n(C[C@H]3CCCO3)c2=O)c1,,2 µM (active)
O=c1c(-c2ccccc2)nc2cncnc2n1-c1ccccc1,,5.01 µM (active)

SMILES,"activity change, negative = inhibition",Potency
COc1ccc(CNc2ncnc3ccc(-c4ccoc4)cc23)c(OC)c1,,1.58 µM (active)
CS(=O)(=O)Nc1cccc(-c2cncnc2-n2ccnc2)c1,,15.8 µM (active)
COc1cccc(-c2cc(NCCc3c[nH]c4ccc(OC)cc34)ncn2)c1,,0.794 µM (active)
Cc1cccc(CNc2nc(-c3ccccc3CN(C)C)nc3ccccc23)c1,,3.16 µM (active)
COCC(=O)N1CCC2(CCCN(Cc3ccccc3OC)C2)CC1,-3% (inactive),
COc1cccc(Nc2ncc3nc(-c4cccs4)c(=O)n(Cc4cccs4)c3n2)c1,,2 µM (active)
N#Cc1cccc(-c2cncnc2NCc2ccccc2)c1,,5.01 µM (active)
N#Cc1cccc(NC(=O)N2CCCC3(CCN(C(=O)c4cnccn4)CC3)C2)c1,,20 µM (active)
O=c1c(-c2cccs2)nc2cncnc2n1C1CC1,,2.51 µM (active)
CN(Cc1ccco1)c1ccnc(-c2ccoc2)n1,,12.6 µM (active)
CN(C)C(=O)c1ccc(-c2nc(N(C)C)c3ccccc3n2)cc1,,10 µM (active)
O=c1c(-c2ccc(F)cc2)nc2cnc(N3CCOCC3)nc2n1CCc1ccccc1,,25.1 µM (active)
O=S(=O)(c1ccccc1)N1CCC[C@@]2(CCN(Cc3nccs3)C2)C1,,15.8 µM (active)
CC(C)NC(=O)N1CC[C@@]2(CCCN(C(=O)c3cccc(F)c3)C2)C1,1.3% (inactive),
Cc1noc(C)c1-c1nccc(N(C)Cc2ccco2)n1,,2 µM (active)
CN1CCN(c2ncncc2-c2cccnc2)CC1,,25.1 µM (active)
CC(=O)NCCNc1nc(-c2c(C)noc2C)nc2ccccc12,,1.58 µM (active)
Clc1ccccc1-c1nc(NCc2cccs2)c2ccccc2n1,,1 µM (active)
CC(C)CN1CCC2(CC1)CCN(C(=O)c1ccncc1)CC2,7.8% (inactive),
COc1ccc2[nH]cc(CCNc3cc(-c4ccccc4C)ncn3)c2c1,,1 µM (active)
